Assay results reported in ChEMBL document CHEMBL1157539, “Thousands of chemical starting points for antimalarial lead identification” (Nature, 2010).

Each compound was assayed on Plasmodium falciparum (assay: GSK_TCMDC: Inhibition of Plasmodium falciparum 3D7 in whole red blood cells, using parasite LDH activity as an index of growth. Test compounds present at 2uM).
Assay type: functional
With `CC(=O)N/N=C/[C@H](CCc1ccccc1)NC(=O)[C@H](CC(C)C)NC(=O)c1cccc(OCCN2CCOCC2)c1` the Inhibition was 94%. `O=C(Nc1cc(Cl)cc(Cl)c1)N[C@H]1CCN(CCCCCNC(=O)C2CC2c2ccc(Cl)c(Cl)c2)C1` (stereo partly specified) showed an Inhibition of 99%. In the case of `COc1cccc(NC(=O)Cn2c(C)c(C(=O)C(F)(F)F)c3ccccc32)c1`, the Inhibition is reported as 97%.

Each compound was assayed on Plasmodium falciparum (assay: GSK_TCMDC: Inhibition of Plasmodium falciparum Dd2 in whole red blood cells, using parasite LDH activity as an index of growth. Test compounds present at 2uM).
Assay type: functional
Compound `N#Cc1ccc(N2C[C@@H](OCc3ccccc3)C[C@H]2C(=O)NCCC(c2ccccc2)c2ccccc2)c2ccccc12` has an Inhibition of 96%. `FC(F)(F)Oc1cccc(CNc2noc(-c3sccc3Br)n2)c1` gave an Inhibition of 97%. `COc1cc(Cc2cnc(N)nc2N)cc(OC)c1OC` [TRIMETHOPRIM] was tested, and the Inhibition was 2%. `O=C(Nc1ccc(Cn2ncc(N3CCCNCC3)c(Cl)c2=O)cc1)Nc1cccc(SC(F)(F)F)c1.O=C(O)C(F)(F)F` showed an Inhibition of 33%. Work on `Cc1cccc2nc(-c3ccc(-c4ccc(CN5CCN(CC6CCCN(C)C6)CC5)cc4)s3)[nH]c12.O=C(O)C(F)(F)F` (stereo unspecified) yielded an Inhibition of 99%. With `CCCCc1cc(NCc2ccncc2)nc(Nc2cccc(OC)c2)n1` the Inhibition was 56%. Work on `Cc1onc(-c2c(Cl)cccc2Cl)c1C(=O)NC1=NC(C)(C)ON1c1ccccc1` yielded an Inhibition of 36%. `O=C(O)c1ccc(-c2c[nH]c3ncc(-c4ccc(Cl)cc4)cc23)cc1` showed an Inhibition of 99%. For `Cc1ccc(NC(=O)Nc2ccc(Cl)cc2)cc1-c1cccc(C(=O)Nc2ccc(F)cc2)c1`, the Inhibition was 52%. Work on `O=C(Cn1c(CCc2cccc(F)c2F)cc(=O)c2ccccc21)N(CCN1CCCCC1)Cc1ccc(-c2ccc(C(F)(F)F)cc2)cc1.O=C(O)C(O)C(O)C(=O)O` yielded an Inhibition of 59%. For `COc1ccc(NC(=O)Nc2ccc(-c3ccc(-c4nc5cccc(C)c5[nH]4)s3)cc2)cc1`, the Inhibition was 96%. With `Cc1nc(Nc2ccc(F)cc2)nc(N2CCc3ccccc3C2C)c1CO` (stereo unspecified) the Inhibition was 95%. `CC(C)CC(NC(=O)c1cc2ccccc2s1)C(=O)N1CCCCCC1c1ccc(C(C)(C)C)cc1` (stereo unspecified) showed an Inhibition of 39%. `COc1ccc(Nc2nc(NCc3ccc(-n4ccnc4)cc3)cc(-c3ccc(OC)cc3)n2)cc1` showed an Inhibition of 25%. For `CSC1=NC(=Nc2ccccc2C)C2(CCC(C(C)(C)C)CC2)N1c1ccccc1Cl.I` (stereo unspecified), the Inhibition was 89%. In the case of `CS(=O)(=O)CCNCc1cccc(-c2ccc3c(Nc4cc(O)c(Cl)cc4F)ccnc3c2)c1`, the Inhibition is reported as 100%. For `CC(C)COc1ccc(Cl)cc1Cc1nc(-c2nc3ccc(CN(C)C)cc3[nH]2)co1.Cl`, the Inhibition was 87%. `O=C(O)C(F)(F)F.Oc1ccc(CCNc2nc(NCc3ccccc3-c3ccc(C(F)(F)F)cc3)nc(NC3CCNCC3)n2)cc1` was tested, and the Inhibition was 2%. `Cc1cc(=O)[nH]c(-n2nc(C)cc2NC(=O)C2(c3ccc(Cl)cc3)CCCC2)n1` was tested, and the Inhibition was 97%. `Cc1cc(-c2cc3nc4c(c(O)n3n2)CCCC4)c(C)o1` was tested, and the Inhibition was 82%. `COc1ccc(O)c(Cc2cnc3nc(N)nc(N)c3c2C)c1.O=C(O)C(F)(F)F` was tested, and the Inhibition was 74%. Work on `CN1CCN(CCCCCNc2c3ccccc3nc3ccccc23)CC1.Cl` yielded an Inhibition of 0%. Work on `CN1CCC[C@H]1COc1ccc(CN2CC[C@H](NC(=O)c3ccc(Cl)c(Cl)c3)C2)cc1Cl.O=C(O)C(F)(F)F` yielded an Inhibition of 44%. With `Cl.O=C(C=Cc1ccc(C(=O)Nc2ccc(C3=NCCN3)cc2)cc1)Nc1ccc(C2=NCCN2)cc1` the Inhibition was 100%. `COc1cccc(CNC(=O)[C@H]2CNCCN2C(=O)CCCc2ccccc2)c1.O=C(O)C(F)(F)F` showed an Inhibition of 95%. Work on `COc1cccc(C2CCN(CCCCNC(=O)c3ccc(NC(=O)c4ccc(Cl)cc4)cc3)CC2)c1` yielded an Inhibition of 40%. In the case of `COc1ccc(-c2c(-c3ccc(OCc4ccccc4)cc3O)n[nH]c2C(F)(F)F)cc1`, the Inhibition is reported as 57%. `COc1ccc2[nH]c(/C=C/c3cccc4ccc(C)nc34)nc2c1` showed an Inhibition of 77%. `Cc1cc(=NN=Cc2ccccc2F)c2cc(F)ccc2[nH]1` was tested, and the Inhibition was 97%. With `COC(=O)c1c(C#N)c(OC)cc(O)c1CSC[C@H](Nc1nc(-c2ccc([N+](=O)[O-])cc2)cs1)C(=O)NCCN1CCCCC1` the Inhibition was 88%. `COc1ccc2nc(C)cc(N/N=C/c3ccc([N+](=O)[O-])o3)c2c1` gave an Inhibition of 100%. For `O=C(/C=C/c1ccc(Cl)cc1)NCCCCCN1CCCN(C(=O)Nc2ccc(Cl)c(C(F)(F)F)c2)CC1`, the Inhibition was 1%. `Nc1c(Cl)cc(C(O)CNCCCCCOCCCc2ccc(O)c3ncccc23)cc1Cl.O=C(O)/C=C/C(=O)O` (stereo unspecified) gave an Inhibition of 12%.
